Sampled rows, rich in hits. Any-hit rate of the full collection: about 0.9%.
BJeLR viab HTS: lowers viability of BJeLR cells; BJeLR fibroblasts viability, CellTiterGlo ATP luminescence, 48 h; HRASV12, hTERT and SV40 LT/ST transformed; AID 2275; viability loss activity score, % (test concentration not listed); actives 0.64% (n = 30,000); in the data active means viability loss activity score above about 50%;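 further: higher score means fewer live cells and less ATP luminescence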
A1 inhib: blocks A1 activity; MEF A1-2A-BIM cells, caspase-Glo luminescence, 3 h; percent of clofoctol signal, DMSO as zero; caspase activation, % (no concentration beside the values); actives 0.51% (n = 21,000); AID 2241;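 active means most replicate scores above 10, or exactly half above 10 with mean activity above 10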;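 further: effector caspase 3 and 7 activity cleaving a DEVD luciferin substrate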
* = called active by the depositor; · = no result shown.

SMILES	BJeLR viab HTS	A1 inhib
COc1ccc(CCn2c3c(c(=S)[nH]c2=O)CCC3)cc1OC	0	0
CNC[C@@H]1Oc2ccc(NC(=O)Nc3c(C)noc3C)cc2C(=O)N([C@@H](C)CO)C[C@@H]1C	0	0
Cc1ccc(S(=O)(=O)Nc2ccc3c(c2)C(=O)N([C@H](C)CO)C[C@@H](C)[C@H](CN(C)C)O3)cc1	-3	0
COc1ccc2[nH]c3c(=O)n(Cc4ccc(C(=O)NCCc5ccc(C)cc5)cc4)c(=S)[nH]c3c2c1	4	112*
O=C(Nc1cccc(Br)c1)c1cccc2c1C(=O)c1ccccc1-2	1	26*
CN1CCN(S(=O)(=O)c2ccc(Br)cc2)CC1	9	0
c1ccc2c(c1)NC(c1ccc3c(c1)OCO3)S2 (stereo not drawn)	72*	-7
CCC1CN2CCc3cc(OC)c(OC)cc3[C@@H]2C[C@@H]1C[C@H]1NCCc2cc(OC)c(OC)cc21 (stereo partly drawn)	86*	17*
O=C(O)CCC(=O)N1CCOc2ccccc21	-3	0
COc1ccc(C(=O)N2CCN(c3ncnc4cc(-c5ccccc5)sc34)CC2)cc1OC	-5	·
Cc1cc(C)c(C#N)c(SCc2ccccc2)n1	-10	0
C=CCSC1=C(C#N)C(c2ccc(C)cc2)C(C(=O)OC)C(=O)N1 (stereo not drawn)	0	0
CC1CCCC(C)N1CCCNc1ccc2nnc(-c3ccccc3)n2n1 (stereo not drawn)	6	0
CC1CC(=O)c2c(ccc3c2C(=O)c2c(O[C@@H]4O[C@@H](C)[C@H](O)[C@@H](O)[C@H]4O)cccc2C3=O)C1 (stereo partly drawn)	5	1
NNC(=O)c1cccc(Cn2cccn2)c1	-2	1
C=C1C(=O)O[C@H]2[C@H]1[C@@H](OC(=O)C(C)(O)C(C)Cl)C(OC(C)=O)/C(C(=O)OC)=C\CC[C@@]1(C)O[C@H]21 (stereo partly drawn)	85*	2
CCOC(=O)C1C(=O)CC(=O)C(C(=O)OCC)C1c1ccc(OC)cc1 (stereo not drawn)	0	0
COC(=O)c1ccc(CS(=O)(=O)c2ccc(OC)cc2)o1	-6	0
CCc1ccc(OCCCn2cc(/C=C3/C(=N)N4C=CSC4=NC3=O)c3ccccc32)cc1	13	0
COC(OC)c1ccc(C#N)c(SCc2ccc(Cl)cc2)n1	2	1
Cc1ccc(-c2nsc(SCC(=O)c3ccc(Cl)cc3)n2)cc1	-1	0
Cc1cc(Sc2nnc(/N=C/N(C)C)s2)c2ccccc2n1	54*	0

Compound activity as filed in PubChem.
